{"source": "ChEMBL document CHEMBL2218924", "about": "“A broad activity screen in support of a chemogenomic map for kinase signalling research and drug discovery” (Biochem J, 2013)", "key": {"[1]": {"target": "T1, Tyrosine-protein kinase ZAP-70 (Homo sapiens) (UniProt P43403)", "T1 sequence (whole entry)": "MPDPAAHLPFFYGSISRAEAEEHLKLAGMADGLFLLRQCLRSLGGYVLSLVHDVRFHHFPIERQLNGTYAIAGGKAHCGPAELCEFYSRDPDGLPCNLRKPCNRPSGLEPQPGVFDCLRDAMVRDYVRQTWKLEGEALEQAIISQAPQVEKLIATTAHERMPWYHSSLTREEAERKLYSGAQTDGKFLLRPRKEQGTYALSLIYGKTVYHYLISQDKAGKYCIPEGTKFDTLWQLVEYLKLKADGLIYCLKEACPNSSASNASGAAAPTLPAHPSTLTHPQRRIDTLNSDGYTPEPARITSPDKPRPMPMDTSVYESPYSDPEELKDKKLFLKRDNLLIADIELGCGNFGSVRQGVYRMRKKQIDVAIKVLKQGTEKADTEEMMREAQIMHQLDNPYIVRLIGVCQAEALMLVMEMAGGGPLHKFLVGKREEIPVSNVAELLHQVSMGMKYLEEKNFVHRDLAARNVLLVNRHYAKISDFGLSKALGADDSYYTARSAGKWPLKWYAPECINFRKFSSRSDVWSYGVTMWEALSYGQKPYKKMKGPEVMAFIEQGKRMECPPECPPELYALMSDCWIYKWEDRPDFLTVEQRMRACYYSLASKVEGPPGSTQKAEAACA", "settings": "at 10 µM"}, "[2]": {"target": "Tyrosine-protein kinase Yes (Homo sapiens) (UniProt P07947)", "sequence (P07947 2-543 limits assumed)": "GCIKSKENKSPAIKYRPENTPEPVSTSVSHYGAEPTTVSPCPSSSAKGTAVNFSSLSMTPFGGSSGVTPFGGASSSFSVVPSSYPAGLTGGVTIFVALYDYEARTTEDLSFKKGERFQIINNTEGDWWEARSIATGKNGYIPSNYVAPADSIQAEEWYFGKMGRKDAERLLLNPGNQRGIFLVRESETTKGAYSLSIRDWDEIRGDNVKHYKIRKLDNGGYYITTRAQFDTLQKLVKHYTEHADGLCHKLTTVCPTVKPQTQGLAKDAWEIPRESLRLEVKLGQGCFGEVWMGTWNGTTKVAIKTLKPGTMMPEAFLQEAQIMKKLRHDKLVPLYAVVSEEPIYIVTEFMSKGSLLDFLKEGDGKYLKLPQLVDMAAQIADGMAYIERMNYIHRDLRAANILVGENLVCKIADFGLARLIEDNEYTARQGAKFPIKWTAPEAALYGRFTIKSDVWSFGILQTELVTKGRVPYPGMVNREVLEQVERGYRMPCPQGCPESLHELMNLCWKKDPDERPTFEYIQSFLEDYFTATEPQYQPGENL", "settings": "at 1 µM"}, "[3]": {"target": "Tyrosine-protein kinase Yes (Homo sapiens) (UniProt P07947)", "settings": "at 10 µM"}, "[4]": {"target": "T1, Tyrosine-protein kinase ZAP-70 (Homo sapiens)", "settings": "at 1 µM"}, "[5]": {"target": "Death-associated protein kinase 3 (Homo sapiens) (UniProt O43293)", "sequence (O43293 whole entry, looked up)": "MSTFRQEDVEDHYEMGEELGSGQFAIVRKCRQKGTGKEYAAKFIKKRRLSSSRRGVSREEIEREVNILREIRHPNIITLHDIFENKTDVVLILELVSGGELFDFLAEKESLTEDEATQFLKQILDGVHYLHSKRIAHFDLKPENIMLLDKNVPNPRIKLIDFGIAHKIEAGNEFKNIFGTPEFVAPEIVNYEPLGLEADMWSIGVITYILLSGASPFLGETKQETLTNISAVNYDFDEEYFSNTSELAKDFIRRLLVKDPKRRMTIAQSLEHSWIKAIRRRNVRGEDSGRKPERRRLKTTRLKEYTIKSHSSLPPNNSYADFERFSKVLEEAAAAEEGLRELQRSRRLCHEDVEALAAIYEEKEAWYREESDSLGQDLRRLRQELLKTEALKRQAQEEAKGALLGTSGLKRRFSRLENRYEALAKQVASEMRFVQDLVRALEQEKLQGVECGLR", "settings": "at 1 µM"}, "[6]": {"target": "Death-associated protein kinase 3 (Homo sapiens) (UniProt O43293)", "settings": "at 10 µM"}, "[7]": {"target": "RAF proto-oncogene serine/threonine-protein kinase (Homo sapiens) (UniProt P04049)", "sequence (P04049 whole entry)": "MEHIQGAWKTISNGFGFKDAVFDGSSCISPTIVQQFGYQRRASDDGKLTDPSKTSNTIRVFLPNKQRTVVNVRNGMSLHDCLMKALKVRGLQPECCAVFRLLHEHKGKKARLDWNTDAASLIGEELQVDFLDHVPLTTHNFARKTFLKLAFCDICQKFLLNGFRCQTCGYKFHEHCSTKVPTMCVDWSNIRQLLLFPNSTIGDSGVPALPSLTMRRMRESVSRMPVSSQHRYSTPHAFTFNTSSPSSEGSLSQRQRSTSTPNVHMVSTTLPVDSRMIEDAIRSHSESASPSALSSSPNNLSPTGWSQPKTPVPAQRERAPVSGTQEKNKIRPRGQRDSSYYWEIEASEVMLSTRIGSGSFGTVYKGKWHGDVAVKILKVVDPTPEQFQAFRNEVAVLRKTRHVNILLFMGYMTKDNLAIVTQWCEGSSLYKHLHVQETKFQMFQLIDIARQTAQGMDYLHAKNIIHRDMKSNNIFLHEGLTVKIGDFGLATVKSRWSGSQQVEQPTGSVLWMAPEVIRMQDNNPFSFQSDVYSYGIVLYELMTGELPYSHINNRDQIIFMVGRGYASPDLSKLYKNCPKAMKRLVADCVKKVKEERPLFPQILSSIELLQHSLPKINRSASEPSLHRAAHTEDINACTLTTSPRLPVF", "settings": "at 1 µM"}, "[8]": {"target": "RAF proto-oncogene serine/threonine-protein kinase (Homo sapiens) (UniProt P04049)", "settings": "at 10 µM"}, "[9]": {"target": "Mast/stem cell growth factor receptor Kit (Homo sapiens) (UniProt P10721)", "sequence (P10721 whole entry)": "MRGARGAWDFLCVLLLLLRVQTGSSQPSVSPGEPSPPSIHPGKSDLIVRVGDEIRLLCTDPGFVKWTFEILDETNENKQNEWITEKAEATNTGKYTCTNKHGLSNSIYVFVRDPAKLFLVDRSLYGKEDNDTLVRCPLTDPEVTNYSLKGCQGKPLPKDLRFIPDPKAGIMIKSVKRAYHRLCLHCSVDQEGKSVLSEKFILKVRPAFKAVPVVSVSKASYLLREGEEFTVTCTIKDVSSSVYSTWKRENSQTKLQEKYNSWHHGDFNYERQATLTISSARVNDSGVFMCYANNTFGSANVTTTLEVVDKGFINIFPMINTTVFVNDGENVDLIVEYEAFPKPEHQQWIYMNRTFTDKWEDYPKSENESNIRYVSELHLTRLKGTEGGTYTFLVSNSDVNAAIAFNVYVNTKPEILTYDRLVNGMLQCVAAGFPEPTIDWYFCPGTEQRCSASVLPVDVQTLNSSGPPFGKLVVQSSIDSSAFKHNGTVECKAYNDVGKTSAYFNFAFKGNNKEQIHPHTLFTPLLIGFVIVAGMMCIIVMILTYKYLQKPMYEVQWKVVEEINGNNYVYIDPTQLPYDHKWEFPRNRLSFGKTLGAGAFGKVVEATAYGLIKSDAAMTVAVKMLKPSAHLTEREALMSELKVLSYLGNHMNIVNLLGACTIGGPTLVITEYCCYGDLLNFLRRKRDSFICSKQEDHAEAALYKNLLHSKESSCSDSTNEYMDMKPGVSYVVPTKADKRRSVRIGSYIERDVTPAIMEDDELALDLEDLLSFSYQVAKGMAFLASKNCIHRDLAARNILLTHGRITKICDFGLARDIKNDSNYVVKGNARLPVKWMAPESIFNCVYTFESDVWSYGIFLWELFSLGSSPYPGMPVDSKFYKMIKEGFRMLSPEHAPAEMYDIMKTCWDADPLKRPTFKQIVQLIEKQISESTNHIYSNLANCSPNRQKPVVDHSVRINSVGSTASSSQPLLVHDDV", "settings": "at 1 µM"}, "[10]": {"target": "Mast/stem cell growth factor receptor Kit (Homo sapiens) (UniProt P10721)", "settings": "at 10 µM"}}}
{"smiles": "Nc1ncnc2[nH]nc(Nc3ccc(F)cc3)c12", "values": [{"measurement": "residual activity", "setting": "[1]", "result": 98, "unit": "%"}]}
{"smiles": "O=c1[nH]c2ccccc2n1C1CCN(Cc2ccc(-c3nc4cc5[nH]cnc5cc4nc3-c3ccccc3)cc2)CC1", "values": [{"measurement": "residual activity", "setting": "[2]", "result": 99, "unit": "%"}, {"measurement": "residual activity", "setting": "[3]", "result": 73, "unit": "%"}, {"measurement": "residual activity", "setting": "[4]", "result": 123, "unit": "%"}, {"measurement": "residual activity", "setting": "[1]", "result": 98, "unit": "%"}, {"measurement": "residual activity", "setting": "[5]", "result": 100, "unit": "%"}, {"measurement": "residual activity", "setting": "[6]", "result": 95, "unit": "%"}, {"measurement": "residual activity", "setting": "[7]", "result": 94, "unit": "%"}, {"measurement": "residual activity", "setting": "[8]", "result": 109, "unit": "%"}, {"measurement": "residual activity", "setting": "[9]", "result": 121, "unit": "%"}, {"measurement": "residual activity", "setting": "[10]", "result": 87, "unit": "%"}]}
{"smiles": "COc1cccc(-c2cc(=O)c3ccccc3o2)c1N", "values": [{"measurement": "residual activity", "setting": "[1]", "result": 120, "unit": "%"}]}
{"smiles": "COc1cc2ncnc(Nc3ccc(OCc4ccccc4)cc3)c2cc1OC", "values": [{"measurement": "residual activity", "setting": "[2]", "result": 64, "unit": "%"}, {"measurement": "residual activity", "setting": "[3]", "result": 39, "unit": "%"}, {"measurement": "residual activity", "setting": "[4]", "result": 112, "unit": "%"}, {"measurement": "residual activity", "setting": "[1]", "result": 107, "unit": "%"}, {"measurement": "residual activity", "setting": "[5]", "result": 86, "unit": "%"}, {"measurement": "residual activity", "setting": "[6]", "result": 104, "unit": "%"}, {"measurement": "residual activity", "setting": "[7]", "result": 86, "unit": "%"}, {"measurement": "residual activity", "setting": "[8]", "result": 96, "unit": "%"}, {"measurement": "residual activity", "setting": "[9]", "result": 98, "unit": "%"}, {"measurement": "residual activity", "setting": "[10]", "result": 29, "unit": "%"}]}
{"smiles": "NC(=O)c1ccc(-c2nc(-c3ccc4c(c3)OCCO4)c(-c3ccccn3)[nH]2)cc1", "values": [{"measurement": "residual activity", "setting": "[1]", "result": 86, "unit": "%"}]}
{"smiles": "Cc1nc(-c2ccccc2)c(-c2ccncc2)o1", "values": [{"measurement": "residual activity", "setting": "[1]", "result": 135, "unit": "%"}]}
{"smiles": "Cc1ccc(S(=O)(=O)/C=C/C#N)cc1", "values": [{"measurement": "residual activity", "setting": "[1]", "result": 118, "unit": "%"}]}
{"smiles": "COc1cc2nccc(Oc3ccc(NC(=O)Nc4cc(C)on4)c(Cl)c3)c2cc1OC", "values": [{"measurement": "residual activity", "setting": "[1]", "result": 107, "unit": "%"}]}
{"smiles": "O=C1Nc2ccc(Cl)cc2/C1=C/c1cc(Cl)c(O)c(Cl)c1", "values": [{"measurement": "residual activity", "setting": "[1]", "result": 100, "unit": "%"}]}
{"smiles": "O=[N+]([O-])/C=C/c1ccc2c(c1)OCO2", "values": [{"measurement": "residual activity", "setting": "[2]", "result": 118, "unit": "%"}, {"measurement": "residual activity", "setting": "[3]", "result": 98, "unit": "%"}, {"measurement": "residual activity", "setting": "[4]", "result": 111, "unit": "%"}, {"measurement": "residual activity", "setting": "[1]", "result": 127, "unit": "%"}, {"measurement": "residual activity", "setting": "[5]", "result": 96, "unit": "%"}, {"measurement": "residual activity", "setting": "[6]", "result": 128, "unit": "%"}, {"measurement": "residual activity", "setting": "[7]", "result": 87, "unit": "%"}, {"measurement": "residual activity", "setting": "[8]", "result": 101, "unit": "%"}, {"measurement": "residual activity", "setting": "[9]", "result": 113, "unit": "%"}, {"measurement": "residual activity", "setting": "[10]", "result": 99, "unit": "%"}]}
{"smiles": "O=[N+]([O-])c1ccc(-c2nc(-c3ccc(F)cc3)c(-c3ccncc3)[nH]2)cc1", "values": [{"measurement": "residual activity", "setting": "[1]", "result": 122, "unit": "%"}]}
{"smiles": "CCN(CC)CCCCN1c2ccccc2Oc2ccc(Cl)cc21", "values": [{"measurement": "residual activity", "setting": "[1]", "result": 124, "unit": "%"}]}
{"smiles": "CC[n+]1c(/C=C/N(C)c2ccccc2)n(-c2ccccc2)c2ccc(-c3nc4ccccc4s3)cc21", "values": [{"measurement": "residual activity", "setting": "[1]", "result": 130, "unit": "%"}]}
{"smiles": "COc1ccc2c(c1)c(C1=C(c3c[nH]c4ccccc34)C(=O)NC1=O)cn2CCCN(C)C", "values": [{"measurement": "residual activity", "setting": "[1]", "result": 120, "unit": "%"}]}
{"smiles": "COc1cc2ncnc(Nc3ccc(NC(=O)c4ccccc4)cc3)c2cc1OC", "values": [{"measurement": "residual activity", "setting": "[1]", "result": 104, "unit": "%"}]}
{"smiles": "C[C@@H](N)[C@H]1CC[C@H](C(=O)Nc2ccncc2)CC1", "values": [{"measurement": "residual activity", "setting": "[1]", "result": 122, "unit": "%"}]}
{"smiles": "O=C1Nc2ccc3ncsc3c2/C1=C/c1c[nH]cn1", "values": [{"measurement": "residual activity", "setting": "[2]", "result": 52, "unit": "%"}, {"measurement": "residual activity", "setting": "[3]", "result": 9, "unit": "%"}, {"measurement": "residual activity", "setting": "[4]", "result": 102, "unit": "%"}, {"measurement": "residual activity", "setting": "[1]", "result": 101, "unit": "%"}, {"measurement": "residual activity", "setting": "[5]", "result": 68, "unit": "%"}, {"measurement": "residual activity", "setting": "[6]", "result": 50, "unit": "%"}, {"measurement": "residual activity", "setting": "[7]", "result": 48, "unit": "%"}, {"measurement": "residual activity", "setting": "[8]", "result": 35, "unit": "%"}, {"measurement": "residual activity", "setting": "[9]", "result": 25, "unit": "%"}, {"measurement": "residual activity", "setting": "[10]", "result": 4, "unit": "%"}]}
{"smiles": "CC(=O)c1ccc(N2CCOCC2)cc1O", "values": [{"measurement": "residual activity", "setting": "[1]", "result": 86, "unit": "%"}]}
{"smiles": "Nc1nc(Nc2ccc(S(N)(=O)=O)cc2)nn1C(=S)Nc1c(F)cccc1F", "values": [{"measurement": "residual activity", "setting": "[1]", "result": 86, "unit": "%"}]}
{"smiles": "COc1ccc2c(c[n+](C)c3c4cc5c(cc4ccc23)OCO5)c1OC", "values": [{"measurement": "residual activity", "setting": "[3]", "result": 84, "unit": "%"}, {"measurement": "residual activity", "setting": "[4]", "result": 119, "unit": "%"}, {"measurement": "residual activity", "setting": "[1]", "result": 95, "unit": "%"}, {"measurement": "residual activity", "setting": "[5]", "result": 94, "unit": "%"}, {"measurement": "residual activity", "setting": "[9]", "result": 123, "unit": "%"}, {"measurement": "residual activity", "setting": "[10]", "result": 95, "unit": "%"}]}
{"smiles": "COc1ccc2c(c1)/C(=C/c1cnc[nH]1)C(=O)N2", "values": [{"measurement": "residual activity", "setting": "[2]", "result": 96, "unit": "%"}, {"measurement": "residual activity", "setting": "[3]", "result": 19, "unit": "%"}, {"measurement": "residual activity", "setting": "[7]", "result": 75, "unit": "%"}, {"measurement": "residual activity", "setting": "[8]", "result": 74, "unit": "%"}]}
{"smiles": "COC(=O)[C@@]1(O)C[C@H]2O[C@]1(C)n1c3ccccc3c3c4c(c5c6ccccc6n2c5c31)C(=O)NC4", "values": [{"measurement": "residual activity", "setting": "[2]", "result": 11, "unit": "%"}, {"measurement": "residual activity", "setting": "[3]", "result": 1, "unit": "%"}, {"measurement": "residual activity", "setting": "[4]", "result": 16, "unit": "%"}, {"measurement": "residual activity", "setting": "[1]", "result": 2, "unit": "%"}, {"measurement": "residual activity", "setting": "[5]", "result": 12, "unit": "%"}, {"measurement": "residual activity", "setting": "[6]", "result": 2, "unit": "%"}, {"measurement": "residual activity", "setting": "[7]", "result": 78, "unit": "%"}, {"measurement": "residual activity", "setting": "[8]", "result": 69, "unit": "%"}, {"measurement": "residual activity", "setting": "[9]", "result": 76, "unit": "%"}, {"measurement": "residual activity", "setting": "[10]", "result": 20, "unit": "%"}]}
